Shown are actives, neighbours in structure and some others; about 2.2% of the full set was active somewhere.
Vaccinia Venus = qHTS for Stage-Specific Inhibitors of Vaccinia Orthopoxvirus: Venus Reporter Primary qHTS. Potency, µM (titrated, usually from 36.5 µM), for inactives: top-dose activity change, negative = inhibition, hits mostly inhibitors. AID 720580, 2013. Vaccinia virus Venus reporter expression, fluorescence. 330,000 compounds, 0.46% hits; calls by dose curve; tested in A549 cells; also: nearly all actives have a fitted effect of over 30% in size
Giardia FBPA inh = qHTS Assay for Inhibitors of Fructose-1,6-bisphosphate Aldolase from Giardia Lamblia; AID 2451, 2010; purified Giardia FBPA; 290,000 compounds, 0.71% hits; A8B2U2; Potency, µM (highest dose often 59.6 µM), for inactives: at the highest dose activity, negative = inhibition, most hits filed as inhibitors; active = well fitted inhibition curve with a large enough effect; inconclusive = small, poorly fitted or top-dose-only effect, or effect the other way; also: nearly all actives have a fitted effect of over 55% in size
Target sequence (A8B2U2 whole entry, looked up): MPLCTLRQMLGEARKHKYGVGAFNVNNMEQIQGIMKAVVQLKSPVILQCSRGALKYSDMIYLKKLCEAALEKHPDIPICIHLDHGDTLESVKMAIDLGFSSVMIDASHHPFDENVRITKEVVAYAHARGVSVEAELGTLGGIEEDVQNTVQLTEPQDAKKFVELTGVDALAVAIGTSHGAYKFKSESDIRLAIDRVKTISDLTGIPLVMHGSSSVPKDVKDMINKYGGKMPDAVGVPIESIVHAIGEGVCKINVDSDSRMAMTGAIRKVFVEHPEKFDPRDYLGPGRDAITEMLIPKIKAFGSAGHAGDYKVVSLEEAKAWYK
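Giardia FBPA (40 nM reagent) was preincubated 10 min at RT with compound (up to 57.5 uM final), then substrate plus GAPDH/TPI/NAD/arsenate coupling system with diaphorase/resazurin was added; resorufin fluorescence (525/598 nm) was read after 20 min.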
VACV mCherry inh = qHTS for Stage-Specific Inhibitors of Vaccinia Orthopoxvirus: mCherry Reporter Primary qHTS; Vaccinia virus mCherry reporter infection, fluorescence; Potency, µM (series often up to 36.5 µM), without a hit: at the top dose activity change, negative = inhibition, actives largely listed as inhibitors; 310,000 compounds, 0.63% hits; calls by dose curve; tested in A549 cells; also: nearly all actives have a fitted effect of over 35% in size
FMDV antiviral = High Throughput Screening for Foot and Mouth Disease Virus Antivirals | FMDV antiviral cell-based qHTS | Potency, µM (series often up to 57.9 µM), for the others: at the highest dose activity change, negative = inhibition, actives largely listed as inhibitors | 410,000 compounds, 1.2% hits | AID 1159524, 2015; calls by dose curve; tested in HEK293T cells; also: read-out not given here; nearly all actives have a fitted effect of over 45% in size
* = called active by the depositor; [ ] = remark or other dose. % is scaled to controls: 0 for no effect and ±100 for the full control effect; potency is read from the fitted curve at half-maximal effect.

For CC1=NNC(=O)/C1=C\c1cn(-c2ccccc2)nc1-c1ccc(F)cc1 the results were Vaccinia Venus 10µM*, Giardia FBPA inh -13%, VACV mCherry inh 10µM* and FMDV antiviral 11µM*.
Screening CCc1nc(N)nc(N)c1-c1ccc(Cl)c([N+](=O)[O-])c1 returned Vaccinia Venus 0.28µM*, VACV mCherry inh -15% and FMDV antiviral inconclusive.
CC(=O)N(O)c1ccc(/C=C2\C=Cc3ccccc32)cc1 was read as Vaccinia Venus -7% and VACV mCherry inh -17%.
For CC(C)CCOc1ccc(N)cc1 the results were Giardia FBPA inh -27%.
Cc1ccc2c(/C=C/c3ccc(N(C)C)cc3)c(C)cnc2c1 was read as Vaccinia Venus -7% and VACV mCherry inh -1%.
Screening COc1cc(/C=C/c2cccc[n+]2C)ccc1OCC(=O)Nc1ccccc1C returned Vaccinia Venus 3%, Giardia FBPA inh 7%, VACV mCherry inh -14% and FMDV antiviral 2%.
O=C(c1ccc(Cl)c(S(=O)(=O)N2CCCCCC2)c1)N1CCCCC1 was read as FMDV antiviral 7%.
`O=C(C1=NN[C@@H]2C(=O)N(c3ccccc3C(F)(F)F)C(=O)[C@H]12)c1cnccn1` gave Giardia FBPA inh 3% and FMDV antiviral -17%.
For CC(=O)Nc1ccc(NC2=Nc3ccccc3N3C2=Nc2c(c(C)nn2-c2ccccc2)C3c2ccccc2)cc1 (stereo not drawn) the results were Vaccinia Venus inconclusive, VACV mCherry inh inconclusive and FMDV antiviral 10µM*.
COc1ccc(CN2CCOCC2)cc1OC was read as Vaccinia Venus 0%, Giardia FBPA inh -13% and FMDV antiviral -18%.
Screening O=C1NC(=O)N(c2ccccc2)C(=O)/C1=C\C=C\c1ccccc1 returned Vaccinia Venus -8%[7.34 µM], Giardia FBPA inh -6%, VACV mCherry inh inactive[7.34 µM] and FMDV antiviral 13µM*.
`CCCCC(=O)NC(c1ccco1)c1cc(Cl)c2cccnc2c1O` (stereo not drawn) gave Vaccinia Venus inconclusive, Giardia FBPA inh 3%, VACV mCherry inh 13µM* and FMDV antiviral -19%.
CC1CCc2c(sc(NC(=O)C3c4ccccc4Oc4ccccc43)c2C(N)=O)C1 (stereo not drawn) was read as Vaccinia Venus -14%, Giardia FBPA inh 0%, VACV mCherry inh -25% and FMDV antiviral -11%.
Screening CCn1c(SCC(=O)Nc2nccs2)nnc1-c1ccc(S(=O)(=O)N2CCCCC2)cc1 returned Giardia FBPA inh 6% and FMDV antiviral 25µM*.
Screening CCOc1ccc(/C=C/c2[nH]c(=O)[nH]c(=O)c2[N+](=O)[O-])cc1 returned Vaccinia Venus -10%, Giardia FBPA inh 2%, VACV mCherry inh inactive and FMDV antiviral -6%.
For CC1(C)N=C(N)N=C(N)N1CCCCc1ccccc1 the results were Vaccinia Venus 1µM*, VACV mCherry inh 0.71µM* and FMDV antiviral 0%.
Cc1cc(CNC(=O)c2cnn(-c3nccc(-c4ccc5c(c4)OCO5)n3)c2C2CC2)on1 was read as Vaccinia Venus -23%, VACV mCherry inh -29% and FMDV antiviral 30%.
Cc1nc2c(o1)C(=O)c1ccccc1C2=Nc1ccccc1 was read as Vaccinia Venus 2.8µM*, VACV mCherry inh 2.5µM* and FMDV antiviral 18µM*.
`COc1ccc(C(=O)Nc2nnc(C3=COCCO3)o2)cc1` gave Vaccinia Venus -1%, VACV mCherry inh inactive and FMDV antiviral 6%.
Screening O=C(C[n+]1cccc(I)c1)c1ccc(F)cc1 returned Vaccinia Venus -13% and VACV mCherry inh -7%.
CC(=O)c1ccc(NC(=O)c2sc(-n3nc(C)c(Cc4ccccc4)c3C)nc2C)cc1 was read as Vaccinia Venus -24%, VACV mCherry inh -29% and FMDV antiviral inconclusive.
`COc1ccc(C2CC(=O)c3c(C)nc(N4CCN(Cc5ccccc5)CC4)nc3C2)cc1OC` (stereo not drawn) gave Giardia FBPA inh -13% and FMDV antiviral 11µM*.
`O=C(NCCc1c[nH]c2ccccc12)/C(=C\c1cccnc1)NC(=O)c1ccccc1Br` gave Giardia FBPA inh 9% and FMDV antiviral 3.5µM*.
For CCC(=O)N1CCN(c2ccc(NC(=O)c3cc4ccccc4o3)cc2Cl)CC1 the results were Vaccinia Venus 11µM*, Giardia FBPA inh inconclusive, VACV mCherry inh inconclusive and FMDV antiviral 8.9µM*.
CCCCN(CC)CCCNC(=O)c1ccc2c(c1)N(Cc1ccc(C)cc1)C(=O)c1ccccc1S2 was read as Vaccinia Venus inconclusive, VACV mCherry inh 13µM* and FMDV antiviral inconclusive.
For CCn1c(-c2ccccc2F)nc2cc(NC(C)=O)cc(C(=O)NCC3CCOCC3)c21 the results were Vaccinia Venus -13%, VACV mCherry inh inactive and FMDV antiviral -1%.
CCCOc1ccc(C(=O)C(CN2CCCC2)c2ccccc2)cc1 (stereo not drawn) was read as Vaccinia Venus 10µM*, Giardia FBPA inh 3%, VACV mCherry inh inconclusive and FMDV antiviral 18µM*.
CC(=O)Nc1ccc(NS(=O)(=O)c2ccc3[nH]c4c(c3c2)CCCCC4)cc1 was read as Vaccinia Venus 7.9µM*, VACV mCherry inh inconclusive and FMDV antiviral 24%.
Screening COC(=O)CCCn1c(C)cc(C(=O)CCl)c1C returned Vaccinia Venus inconclusive, Giardia FBPA inh -1%, VACV mCherry inh inconclusive and FMDV antiviral 28µM*.
Screening CCS(=O)(=O)c1ncc(Cl)c(C(=O)Nc2ccc(S(=O)(=O)N3CCCC(C)C3)cc2)n1 (stereo not drawn) returned Vaccinia Venus inconclusive, Giardia FBPA inh -4%, VACV mCherry inh inconclusive and FMDV antiviral 10µM*.
O=C(NCC1Cc2cccc(-c3cnccn3)c2O1)c1ccc2c(c1)OCCO2 (stereo not drawn) was read as Vaccinia Venus -8%, VACV mCherry inh -14% and FMDV antiviral 47%.
O=C(CSc1nc2ccccc2[nH]1)Nc1nc(-c2ccc(Br)cc2)cs1 was read as Vaccinia Venus inconclusive, Giardia FBPA inh -1%, VACV mCherry inh inconclusive and FMDV antiviral 22µM*.
COc1cc(/C=C2\C=Cc3ccccc32)cc(OC)c1OC was read as Vaccinia Venus -7% and VACV mCherry inh -7%.
For O=C1CCC[C@@H]2C[C@@]3(C[C@@H]4CCN1[C@H]24)Nc1ccccc1NC3=NC1CCCCC1 the results were Vaccinia Venus -15% and VACV mCherry inh inactive.
For Cc1c(CC(=O)NCCCC(=O)O)c(=O)oc2cc3c(cc12)CCC(C)(C)O3 the results were Vaccinia Venus -6%, Giardia FBPA inh -1%, VACV mCherry inh -4% and FMDV antiviral 6.3µM*.
CC(C)n1cnc2c(NCc3ccccc3)cc(N[C@H](C)CO)cc21 was read as Vaccinia Venus 14µM*, VACV mCherry inh inconclusive and FMDV antiviral 8.9µM*.
`O=C1/C(=C/c2ccccc2)C[C@@]2(O)[C@H]3Cc4ccc(O)c5c4[C@@]2(CCN3CC2CC2)C1O5` (stereo partly drawn) gave Vaccinia Venus 10µM*, VACV mCherry inh inconclusive and FMDV antiviral 10µM*.

Compound activity (PubChem)
